Source: PubChem BioAssay (NCATS)
Records with an inconclusive call do not appear. Activity calls are given as the source filed them. Calls come from the whole dose curve; as a rule, active = well fitted curve in the direction sought with a large enough effect in the signal ratio, with a control signal flat (not every such curve was filed as active); inconclusive = small, poorly fitted or top-dose-only effect, or effect the other way, or a change in a side signal; inactive = no such curve, though single readings can be large or run the other way; the % refers to the signal ratio.

target: Peroxisome proliferator-activated receptor gamma (Homo sapiens) (UniProt P37231); test: qHTS assay for small molecule agonists of peroxisome proliferator-activated receptor gamma signaling (AID 588536); conditions: HEK293 PPARg-UAS-bla, beta-lactamase ratio, 16 h, percent of rosiglitazone response, DMSO as zero; series mostly up to 76.7 µM
Text: NIH Chemical Genomics Center [NCGC] U.S. Environmental Protection Agency [EPA] National Institutes of Environmental Health Sciences [NIEHS] National Toxicology Program [NTP] NCGC Assay Overview The Peroxisome proliferator-activated receptors (PPARs) are lipid-activated transcription factors of the nuclear receptor superfamily with three distinct subtypes namely PPAR alpha, PPAR delta (also called PPAR beta) and PPAR gamma. All these subtypes heterodimerizes with Retinoid X receptor (RXR) and these heterodimers regulate transcription of various genes. PPAR-gamma (glitazone receptor) agonists have been used in the treatment of type 2 diabetes and dyslipidaemia. It is involved in the regulation of glucose and lipid metabolism. PPAR-gamma activates certain genes like Paraoxonase 1 which is responsible for hydrolyzing organophosphates. PPAR-gamma agonists may also be therapeutically important in the treatment of coronary artery disease, obesity and cancer and atherosclerosis.
NCGC Assay Protocol Summary Using a beta-lactamase reporter-gene under control of Peroxisome Proliferator-Activated-gamma (PPAR-gamma) response element, a cell-based assay [GeneBLAzer PPAR-gamma-UAS-bla assay developed by Invitrogen] was used to measure PPAR-gamma ligands signaling. GeneBLAzer PPAR-gamma-UAS-bla-HEK293 cells were used with assay medium containing 1% charcoal/dextran treated FBS. The assay was performed in clear bottom black Greiner 1536-well plates. Rosiglitazone was used in the screen as the positive control. Library compounds were measured for their ability to stimulate the reporter gene activity. Compounds were screened in a titration series in 1536-well format. The fluorescence intensity (405 nm excitation, 460/530 nm emission) was measured using an EnVision plate reader. Data was normalized relative to Rosiglitazone control (2 uM, 100%), and DMSO only wells (basal, 0%). Concentration-response titration points for each compound were fitted to the Hill equation yielding concentrations of half-maximal stimulation (EC50) and maximal response (efficacy) values. qHTS protocol for PPAR-gamma beta-lactamase assay in agonist mode [Step] [Parameter] [Value] [Description] 1. Reagent; 6 uL; 3000 cells/well 2. Incubation; 37 C for 6 - 6.5 hrs 3. Compounds; 23 nL; 0.59 nM to 92 uM 4. Controls (Rosiglitazone); 23 nL, - One column with dose response, start 19 uM, 1:3 dilutions in duplicates - Final concentrations of 2 uM and 0.5 uM in two columns 5. Incubation; 37 C for 16 hrs 6. Detection reagent; 1 uL of CCF4-dye 7. Incubation; RT for 2 hrs 8. Detection; Fluorescence; Envision plate reader

Peroxisome proliferator-activated receptor gamma (Homo sapiens), sequence (P37231 whole entry, looked up): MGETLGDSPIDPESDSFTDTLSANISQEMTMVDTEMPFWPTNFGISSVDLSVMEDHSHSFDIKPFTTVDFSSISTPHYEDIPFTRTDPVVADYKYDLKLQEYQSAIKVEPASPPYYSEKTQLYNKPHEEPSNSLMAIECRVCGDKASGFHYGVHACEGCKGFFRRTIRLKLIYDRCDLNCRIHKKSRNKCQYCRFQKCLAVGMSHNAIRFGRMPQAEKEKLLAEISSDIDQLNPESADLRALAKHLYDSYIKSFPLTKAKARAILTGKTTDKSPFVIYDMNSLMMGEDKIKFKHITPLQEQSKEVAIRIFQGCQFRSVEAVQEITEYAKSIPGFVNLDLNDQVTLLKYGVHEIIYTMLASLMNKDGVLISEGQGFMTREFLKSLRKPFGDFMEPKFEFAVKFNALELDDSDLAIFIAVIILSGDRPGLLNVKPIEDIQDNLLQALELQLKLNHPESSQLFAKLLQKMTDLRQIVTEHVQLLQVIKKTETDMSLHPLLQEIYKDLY

Compound | outcome
ClC(Cl)Br | inactive
Cc1ccc(N)c(C)c1 | inactive
CC(C)(C)c1ccccc1O | inactive
ClCC(Cl)Cl | inactive
C=CC#N | inactive
C[N+](=O)[O-] | inactive
COc1ccccc1N | inactive
Clc1cc(Cl)c(Cl)c(Cl)c1 | inactive
CN(C)c1ccc(N=Nc2ccccc2)cc1 | inactive
Cc1ccc([N+](=O)[O-])cc1 | inactive
N#CC(Cl)(Cl)Cl | inactive
Oc1c(Cl)cccc1Cl | inactive
CN(C)c1ccc(N(C)C)cc1 | inactive
Cl/C=C/CCl | inactive
O=C(O)CBr | inactive
Cc1ccc(N)cc1N | inactive
c1ccc(P(c2ccccc2)c2ccccc2)cc1 | inactive
C=CC(=O)OCCN(C)C | inactive
C=CC(=O)OC | inactive
CCCCOC(C)=O | inactive

Compound | outcome
S=C1NCCN1 | inactive
Nc1ccc2ccccc2c1 | inactive
Oc1cc(Cl)cc(Cl)c1 | inactive
C=CC=O | inactive
O=C(Cl)c1ccccc1F | inactive
C=CCc1cc(OC)c2c(c1)OCO2 | inactive
O=C(O)C(Br)Br | inactive
O=C(O)c1cccc(Cl)c1 | inactive
O=S(=O)(O)F | inactive
Oc1ccc(Cl)c(Cl)c1 | inactive
c1ccoc1 | inactive
CCCCOC(=O)c1ccccc1N | inactive
ClCC(Br)CBr (stereo not given) | inactive
CC(Cl)CCl (stereo not given) | inactive
[O-][Cl+]O | inactive
BrC(Br)Br | inactive
N#CCc1ccccc1 | inactive
CCOP(=S)(OCC)SCCSCC | inactive
CCSC(=O)N1CCCCCC1 | inactive
O=P(OCCCl)(OCCCl)OCCCl | inactive
